Screening data as filed in PubChem BioAssay.
ugtP null kill – growth inhibition of S. aureus ugtP deletion strain | S. aureus RN4220 ugtP deletion, OD600 growth, 16 h | AID 1259309 | 0.54% of 330,000 active | growth inhibition, % (test concentration not listed); in the data active = growth inhibition above about 68%;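 also: plate controls were untreated wells for no effect and antibiotic for full effect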
TcdB inh – TcdB glycohydrolase inhibition; AID 652162; TcdB glycohydrolase enzymatic assay, plate reader; inhibition, % at 9.99 µM; 0.24% of 350,000 active; in the data active = inhibition above about 10%
MazEF act – activators of E. coli MazEF toxin-antitoxin RNase; P0AE70; FAM/BHQ RNA-DNA oligo cleavage fluorescence, 5 h; activation, % at 20 µM; 0.32% of 350,000 active; AID 504720; in the data active = activation above about 50%
Target sequence (P0AE70 whole entry, looked up): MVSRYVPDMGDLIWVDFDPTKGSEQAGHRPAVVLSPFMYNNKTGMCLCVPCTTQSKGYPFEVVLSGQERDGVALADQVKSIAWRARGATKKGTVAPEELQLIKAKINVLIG
PfHsp40 yeast – rescue of PfHsp40-mediated yeast toxicity; 0.68% of 340,000 active; growth rescue, % at 12.5 µM; S. cerevisiae expressing PfHsp40, growth rescue, ATP luminescence; in the data active = growth rescue above about 28%, passing the limit was not always enough;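 also: yeast W303a lacking pdr1 and pdr3 grown in galactose medium; growth measured after three days at 30 °C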
RN4220 kill – kills Staphylococcus aureus RN4220 | S. aureus RN4220 growth, OD600, 16 h | inhibition, % (test concentration not listed) | 0.33% of 330,000 active; in the data active = inhibition above about 85%;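 also: plate controls were untreated cells for no effect and reference antibiotic for full effect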
Mtb hypoxia inh – reduces hypoxia-regulated biosensor signal in M. tuberculosis. fluorescence inhibition, % (test concentration not listed). 0.1% of 300,000 active. AID 1159583. M. tuberculosis hypoxia-regulated fluorescent reporter, fluorescence; in the data active = fluorescence inhibition mostly above about 23%, no sharp cut-off; inactive = mostly below about 17%
* hit, by the source's call; · = no result given. A selection: hits, their analogues and other compounds. The true share with any hit is near 1.3%.

SMILES	ugtP null kill	TcdB inh	MazEF act	PfHsp40 yeast	RN4220 kill	Mtb hypoxia inh
N#Cc1c2ccc(O)cc2n2ccccc12	10	-31	11	55*	0	-6
O=C(COc1coc(CN2CCc3ccccc3C2)cc1=O)Nc1ccc(F)cc1F	13	1	211*	1	-6	3
C[C@@H]1CN([C@H](C)CO)C(=O)Cc2cc(NC(=O)Nc3ccc(C(F)(F)F)cc3)ccc2O[C@H]1CN(C)C(=O)Nc1cccc2ccccc12	·	-1	·	·	·	·
COc1ccc(Cn2c(/C=C/c3ccccc3)nc3ccccc32)cc1	-29	·	3	-1	-11	1
Cc1onc(-c2c(F)cccc2Cl)c1C(=O)Nc1nccs1	-1	1	-3	-1	3	-8
C[C@H]1CCCCO[C@@H](CN(C)S(=O)(=O)c2ccccc2)[C@@H](C)CN([C@@H](C)CO)C(=O)c2cc(NS(=O)(=O)c3cn(C)cn3)ccc2O1	·	1	·	·	·	·
O=c1c2cc(Br)ccc2nc(-c2ccccc2)n1O	·	0	5	128*	·	·
COC(=O)C1=C(c2ccc(-c3ccccc3)c(F)c2)CC2CCC1N2C(=O)NCCOc1ccccc1Cl (configuration not stated)	8	·	·	·	18	3
CCCSc1nc2c([nH]1)c(=O)n(C)c(=S)n2C	·	10*	12	-1	·	·
CC(C)(Oc1ccc(Cl)cc1)C(=O)NC1CCSC1=O (configuration not stated)	9	1	3	-1	1	8
CCN1CCN(Cc2ccc(NC(=O)c3ccc(C)c(NC(=O)C(=O)c4c[nH]c5ccccc45)c3)cc2C(F)(F)F)CC1	100*	2	-48	-1	101*	14
CCCCCCCCCCn1ccc(=N)cc1	101*	0	10	-1	100*	14
CCCCCCCCCCCCCCCC(=O)OC(CC(=O)O)C[N+](C)(C)C (configuration not stated)	99*	2	-10	125*	42	1
O=C(Nc1cccc(O)c1)c1cccc(NC(=O)c2cccs2)c1	-1	0	12	-1	5	54*
Cc1c(C(=O)NCCSCc2cccc(C(F)(F)F)c2)cnn1-c1ccc(Cl)cc1	-9	1	2	315*	-3	10
C[C@@H]1CN([C@@H](C)CO)S(=O)(=O)c2ccc(-c3cccnc3)cc2O[C@@H]1CN(C)C(=O)NC1CCCC1	·	1	·	·	·	·
CCCCCc1ccc(OCCCC[n+]2ccccc2)c(CCCCC)c1	93	·	11	135*	101*	·
CCOc1ccccc1NC(=O)c1nnn(CC(=O)Nc2ccc3c(c2)OCO3)c1N	-1	0	-12	0	-1	4
Cc1nn(-c2ccccc2)nc1C(=O)Nc1nnc(C(F)(F)F)s1	86*	3	-4	1	79	1
COc1ccc(S(=O)(=O)N(C)C[C@H]2OCCCC[C@@H](C)Oc3ccc(NS(=O)(=O)c4cn(C)cn4)cc3C(=O)N([C@H](C)CO)C[C@H]2C)cc1	·	0	·	·	·	·
C[C@@H]1CCCCO[C@@H](CN(C)S(=O)(=O)c2ccc(Cl)cc2)[C@H](C)CN([C@@H](C)CO)C(=O)c2cc(NC(=O)Nc3ccccc3)ccc2O1	·	1	·	·	·	·
O=c1cc[nH]c2c1ccc1c(=O)cc[nH]c12	2	-18	-7	-1	1	-4
O=S(=O)(c1ccccc1)C(C=NO)/C=C/c1ccccc1 (configuration not stated)	-3	·	·	·	0	-18
Cc1cccc(S(=O)(=O)N2CCCCN3[C@H](CO)[C@H](c4ccc(C#C[C@@H](C)O)cc4)[C@@H]3C2)c1	·	-1	·	·	·	·
COc1cccc(NC(=O)N(C)C[C@@H]2Oc3ncc(C#Cc4ccc(F)cc4)cc3C(=O)N([C@H](C)CO)C[C@@H]2C)c1	·	1	·	·	·	·
SMILES	ugtP null kill	TcdB inh	MazEF act	PfHsp40 yeast	RN4220 kill	Mtb hypoxia inh
N#Cc1ccc(C23OCCN2CCn2nc4ccccc4c23)cc1 (configuration not stated)	-4	2	6	0	0	-2
Nc1ccc(Nc2nc(-c3cc4ccccc4oc3=O)cs2)cc1	12	1	-10	-1	5	15
Fc1cccc(C[n+]2csc3ccccc32)c1	96*	·	7	-2	43	10
Cc1onc(-c2ccccc2)c1C(=O)NNC(=O)c1ccccc1O	-1	1	4	68*	14	-5
COc1cccc(C2C(C(=O)c3ccc(C)o3)=C(O)C(=O)N2c2cc(C)on2)c1 (configuration not stated)	1	1	0	-1	5	1
CN(C)c1ccc(C=NN2C(=O)c3ccccc3C2=O)cc1	-5	·	·	·	-1	-2
O=C(CSc1nnc(NC(=O)c2c(F)cccc2F)s1)NC1CC1	-2	0	15	0	2	9
O=c1[nH]c(=O)n(C2CC(O)C(CO)O2)cc1C(F)(F)F (configuration not stated)	25	·	·	·	4	4
CCc1ccc(-c2cc(C(=O)N3N=C(C(F)F)CC3(O)C(F)F)c3ccccc3n2)cc1 (configuration not stated)	75	0	-2	174*	46	14
Cc1noc(C)c1NC(=O)N(C)C[C@H]1Oc2c(NC(=O)NC(C)C)cccc2C(=O)N([C@@H](C)CO)C[C@@H]1C	·	1	·	·	·	·
OC[C@H]1[C@@H](c2ccc(C3=CCCC3)cc2)[C@H]2CN(CCC(F)(F)F)CCCCN21	·	0	·	·	·	·
COc1ccc(C(=O)NC(=S)NNC(=O)c2cnccn2)cc1	0	·	6	0	22	19
Cc1n[nH]c(C)c1N1C(=O)c2cccc3c(N4CCCCCC4)ccc(c23)C1=O	-4	·	670*	2	3	-8
CC(C)C(=O)Nc1ccc(C=C2C=Cc3ccccc32)cc1	·	0	·	·	·	·
COc1cc(/C=N/NC(=O)C2(O)c3ccccc3-c3ccccc32)ccc1O	·	10*	5	0	·	·
COc1ccc(-c2cc(-c3ccc(OC)cc3)[nH]n2)cc1	53	·	0	53*	5	·
N#Cc1nc(-c2cccs2)oc1NCCc1ccccc1	-1	·	3	106*	-3	·
Cc1nnc(NC(=O)CN2CC(C)OC(C)C2)s1 (configuration not stated)	5	0	13	28*	2	-4
CCc1cccc(CC)c1NC(=O)COC(=O)/C(C#N)=C/c1ccc(OC)cc1	0	0	124*	1	-2	-18
CCCOC(=O)c1ccc(Oc2c(-c3ccc(O)cc3O)n[nH]c2C)cc1	48	·	0	3	37	-2
COc1ccc(N(C(=O)c2ccccc2C)S(=O)(=O)c2cccs2)cc1	84*	·	-3	0	3	9
CNc1ccccc1C(=O)OC	-14	0	-2	-1	4	·
COc1ccc(S(=O)(=O)N[C@@H]2CC[C@H](CC(=O)O)O[C@@H]2CO)cc1	·	0	·	·	·	·
CCOC(=O)C(Cc1nc(OCc2ccccc2)cc(OCc2ccccc2)n1)=NO	87*	1	-2	9	-1	6
Cc1cc(C)nc(SCC(=O)c2ccc(O)c(O)c2)n1	0	11*	9	-1	8	9
CCN(CC)c1ccc(/C=C2\C(=O)c3ccc(C(=O)O)cc3C2=O)cc1	2	·	52*	0	8	4
